Measurements from PubChem BioAssay AID720597 (Broad Institute, 2013).
Entries with a potency or affinity are not part of this list.

These compounds were tested against NAD-dependent protein deacylase sirtuin-5, mitochondrial (Homo sapiens) (UniProt Q9NXA8) (assay: blockers of sirtuin-5 peptide desuccinylation – biochemical, fluorescence imaging, cherry-pick, set 6, dose response (AID 720597;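 note: lower AMC signal can also come from blocking the trypsin step; 0% = median of neutral control wells and -100% = median of positive control wells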)). Conditions: Purified SirT5, succinyl-peptide-AMC/trypsin fluorescence; series mostly up to 15 µM; activity change, negative = inhibition: at the top concentration;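 active = fitted half-maximal dose no more than twice the top valid tested dose, for compounds that lower signal; inconclusive = fit invalid, or curve flat with activity between -70 and -30; inactive = potency past limit, curve flat within ±30, or signal increasing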.
Sequence of NAD-dependent protein deacylase sirtuin-5, mitochondrial (Homo sapiens) (Q9NXA8 whole entry, looked up): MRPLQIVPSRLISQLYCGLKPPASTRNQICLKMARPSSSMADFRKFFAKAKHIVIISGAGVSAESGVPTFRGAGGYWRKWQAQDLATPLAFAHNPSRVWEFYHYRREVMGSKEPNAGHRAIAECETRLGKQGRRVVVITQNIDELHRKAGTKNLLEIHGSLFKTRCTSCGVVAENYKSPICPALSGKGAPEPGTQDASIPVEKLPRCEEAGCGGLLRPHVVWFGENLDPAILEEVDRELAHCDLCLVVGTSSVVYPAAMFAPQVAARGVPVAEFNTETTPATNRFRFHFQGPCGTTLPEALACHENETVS

Activity change, negative = inhibition, inactive:
CN(C)C(=O)c1cccc(-c2ccc([C@H]3[C@H]4CN(S(C)(=O)=O)CCCCN4[C@H]3CO)cc2)c1 -11.1%
COc1cccc(-c2ccc3c(c2)[C@H]2[C@H](CCN2C(=O)c2ccccc2F)[C@H](CO)N3C)c1 -15.6%
C[C@H]1CN([C@@H](C)CO)S(=O)(=O)c2ccc(C#Cc3ccc(F)cc3)cc2O[C@H]1CN(C)S(=O)(=O)c1ccc(F)cc1 -20%
Cc1ccc(S(=O)(=O)Nc2ccc3c(c2)C(=O)N([C@H](C)CO)C[C@@H](C)[C@H](CN(C)C(=O)Nc2ccc(F)cc2)OCCCC[C@H](C)O3)cc1 -3.75%
C[C@@H]1CN([C@@H](C)CO)C(=O)c2cccc(NC(=O)c3nc4ccccc4s3)c2O[C@H]1CN(C)Cc1ccc(C(F)(F)F)cc1 16.9%
CCCC(=O)Nc1ccc2c(c1)OC[C@H](C)N(Cc1ccccc1)C[C@H](C)[C@@H](OC)CN(C)C2=O -21.2%
C[C@@H]1CN([C@@H](C)CO)C(=O)c2cc(-c3cccnc3)cnc2O[C@H]1CN(C)C(=O)Nc1ccc2c(c1)OCO2 19.3%
C[C@@H]1CN([C@H](C)CO)C(=O)c2cc(NC(=O)NC3CCCCC3)ccc2O[C@@H](C)CCCCO[C@@H]1CN(C)Cc1ccc(Cl)c(Cl)c1 3.17%
CN(C[C@H]1[C@@H](c2ccc(C3=CCCC3)cc2)[C@@H](CO)N1CCC(F)(F)F)S(C)(=O)=O 41.9%
COCC(=O)N1C[C@@H](C)[C@@H](OC)CN(C)C(=O)c2ccc(NC(=O)c3cc(C)on3)cc2OC[C@@H]1C -17%
C[C@@H]1CN([C@@H](C)CO)S(=O)(=O)c2ccc(/C=C/c3ccccc3)cc2O[C@@H]1CN(C)C(=O)NC1CCCC1 -1.6%
COc1ccc(S(=O)(=O)Nc2ccc3c(c2)C(=O)N([C@H](C)CO)C[C@H](C)[C@@H](CN(C)Cc2ccc(Oc4ccccc4)cc2)O3)cc1 -5.05%
C[C@@H]1CN([C@H](C)CO)S(=O)(=O)c2ccc(C#Cc3ccc(F)cc3)cc2O[C@@H]1CN(C)C(=O)NC1CCCCC1 -17%
C[C@@H]1CN([C@@H](C)CO)C(=O)c2cccc(N(C)C)c2O[C@@H]1CN(C)Cc1ccccc1 35.5%
Cc1ccc(S(=O)(=O)N(C)C[C@H]2OCCCC[C@H](C)Oc3ccc(NS(=O)(=O)c4ccccc4)cc3C(=O)N([C@@H](C)CO)C[C@H]2C)cc1 14.5%
COc1ccc(S(=O)(=O)Nc2ccc3c(c2)CC(=O)N([C@@H](C)CO)C[C@H](C)[C@H](CN(C)Cc2ccc(Oc4ccccc4)cc2)O3)cc1 -24.4%
CCS(=O)(=O)N1CC2(C1)CN(S(=O)(=O)c1cn(C)cn1)[C@@H](CO)c1[nH]c3cc(OC)ccc3c12 19.2%
C[C@@H]1CN([C@H](C)CO)S(=O)(=O)c2ccc(C#C[C@@H](C)O)cc2O[C@H]1CN(C)Cc1ccc(-c2ccccc2)cc1 -7.21%
C[C@H](CO)N1C[C@H](C)[C@@H](CN(C)Cc2ccc(Cl)c(Cl)c2)Oc2ccc(NC(=O)CCCCCC(=O)Nc3ccccc3N)cc2CC1=O 3.52%
C[C@@H]1CN([C@H](C)CO)C(=O)c2cc(N(C)C)ccc2O[C@H]1CN(C)C(=O)Nc1ccc(F)cc1 -7.29%
C[C@@H]1CN([C@@H](C)CO)C(=O)c2cc(-c3cccc(F)c3)cnc2O[C@H]1CN(C)C(=O)Nc1cc(F)ccc1F -1.1%
CNC[C@H]1Oc2ccc(NC(=O)Nc3ccc(F)cc3)cc2CC(=O)N([C@H](C)CO)C[C@@H]1C 13.9%
CO[C@@H](C(=O)N(C)C[C@H]1OCc2ccccc2-c2ccccc2C(=O)N([C@@H](C)CO)C[C@@H]1C)c1ccccc1 32.8%
C[C@@H]1CN([C@@H](C)CO)C(=O)c2cc(C#CC3CCCCC3)cnc2O[C@H]1CN(C)S(=O)(=O)c1cccc(F)c1 -1.14%
COc1ccc(S(=O)(=O)Nc2ccc3c(c2)C(=O)N([C@@H](C)CO)C[C@@H](C)[C@H](CN(C)Cc2ccc(C(F)(F)F)cc2)OCCCC[C@H](C)O3)cc1 -2.54%
Cc1cccc(-c2ccc([C@H]3[C@H](CO)N4CCCCN(S(=O)(=O)c5cccc(C)c5)C[C@@H]34)cc2)c1 -30.5%
C[C@@H]1CN([C@H](C)CO)C(=O)c2cc(NS(=O)(=O)c3ccc(Cl)cc3)ccc2O[C@@H](C)CCCCO[C@H]1CN(C)C(=O)Nc1ccc(C(F)(F)F)cc1 -1.82%
O=C(NCC[C@@H]1CC[C@@H](NS(=O)(=O)c2ccc(Cl)cc2)[C@H](CO)O1)c1ccccc1F -23.4%
